For 30 sequences, binding signal results are on record in publication PMC3315485, “Probing the Informational and Regulatory Plasticity of a Transcription Factor DNA–Binding Domain”.

This assay concerns the target T1, MarA RTR (Escherichia coli, UniProt P0ACH5 1-127, W40R;Q43T).
T1 sequence: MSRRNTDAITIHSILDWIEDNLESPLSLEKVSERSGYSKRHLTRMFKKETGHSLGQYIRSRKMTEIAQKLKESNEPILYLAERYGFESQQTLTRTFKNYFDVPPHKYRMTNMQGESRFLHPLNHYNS
The assay is described as follows: MITOMI; MITOMI, 295 K (22 C); buffer, salt and pH not stated in the material; high values mean tight binding. The note with it: protein: ivt; label: fluorescent; dsDNA, one strand shown. In a few lines:
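MarA protein variants were made by in vitro transcription and translation with the RTS E. coli HY kit and fluorescently labelled by adding tRNA-lys-bodipy-fl. Each was tested by MITOMI against 64 synthesized variants of the mar binding site, with protein and DNA fluorescence read on Genepix at 295K. Association constants were measured by MITOMI, and each site's value is expressed relative to the highest-affinity site for that protein variant.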
As for ATGTAGCGTTTTGCTAAAT, the binding signal was 0.685 Ka relative to the best site of the variant.

On to ATGTTTCGTTTTGCTAAAT, for which the binding signal is 0.716 Ka relative to the best site of the variant.

With ATGTACCGTTTTGCTAAAT, the binding signal was 0.989 Ka relative to the best site of the variant.

Turning to ATGACCCGTTTTGCTAAAT, the binding signal is 0.63 Ka relative to the best site of the variant.

Take ATGAGGCGTTTTGCTAAAT: the binding signal is 0.212 Ka relative to the best site of the variant.

ATGCCGCGTTTTGCTAAAT: the binding signal is 0.245 Ka relative to the best site of the variant.

With ATGTTACGTTTTGCTAAAT, the binding signal was 0.177 Ka relative to the best site of the variant.

With ATGAGCCGTTTTGCTAAAT, the binding signal was 0.27 Ka relative to the best site of the variant.

Consider ATGGCTCGTTTTGCTAAAT, for which the binding signal is 0.904 Ka relative to the best site of the variant.

As for ATGGCCCGTTTTGCTAAAT, the binding signal was 1 Ka relative to the best site of the variant.

ATGATTCGTTTTGCTAAAT: the binding signal is 0.208 Ka relative to the best site of the variant.

As to ATGTCACGTTTTGCTAAAT, the binding signal is 0.306 Ka relative to the best site of the variant.

On to ATGTGTCGTTTTGCTAAAT, for which the binding signal is 0.231 Ka relative to the best site of the variant.

Consider ATGGACCGTTTTGCTAAAT, for which the binding signal was 0.154 Ka relative to the best site of the variant.

Take ATGAAGCGTTTTGCTAAAT: the binding signal is 0.204 Ka relative to the best site of the variant.

In the case of ATGGTTCGTTTTGCTAAAT, the binding signal is 0.189 Ka relative to the best site of the variant.

Consider ATGTGACGTTTTGCTAAAT, for which the binding signal is 0.173 Ka relative to the best site of the variant.

For ATGTATCGTTTTGCTAAAT, the binding signal is 0.902 Ka relative to the best site of the variant.

Turning to ATGCTTCGTTTTGCTAAAT, the binding signal was 0.723 Ka relative to the best site of the variant.

For the sequence ATGGAGCGTTTTGCTAAAT, the binding signal is 0.191 Ka relative to the best site of the variant.

Turning to ATGTAACGTTTTGCTAAAT, the binding signal is 0.514 Ka relative to the best site of the variant.

As to ATGTCGCGTTTTGCTAAAT, the binding signal was 0.353 Ka relative to the best site of the variant.

Regarding ATGATGCGTTTTGCTAAAT, the binding signal was 0.243 Ka relative to the best site of the variant.

On to ATGATACGTTTTGCTAAAT, for which the binding signal is 0.208 Ka relative to the best site of the variant.

For the sequence ATGCTCCGTTTTGCTAAAT, the binding signal is 0.201 Ka relative to the best site of the variant.

For the sequence ATGCCACGTTTTGCTAAAT, the binding signal is 0.223 Ka relative to the best site of the variant.

For the sequence ATGCGCCGTTTTGCTAAAT, the binding signal is 0.178 Ka relative to the best site of the variant.

For ATGTCCCGTTTTGCTAAAT, the binding signal is 0.848 Ka relative to the best site of the variant.

As for ATGAATCGTTTTGCTAAAT, the binding signal was 0.214 Ka relative to the best site of the variant.

Regarding ATGGATCGTTTTGCTAAAT, the binding signal is 0.202 Ka relative to the best site of the variant.
